Measured values taken from article PMC5540273 (PLoS ONE, 2017).

What follows are compounds tested on RIPK2.
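Note: kd values determined as follow-up on hits from a single-replicate KINOMEscan panel screen.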

For `COc1cc2nccc(Nc3cccc(Oc4ccccc4)c3)c2cc1OC.Cl` [GW284543], which Kd is on record?
Its Kd is 0.44 µM.

Which Kd does the source give for `Nc1ncnc2c1ncn2-c1cccc(F)c1` [SKF-97560] here?
The Kd was > 10 µM.

For `Nc1nc(-c2ccccc2F)c(-c2ccnc3ccccc23)s1` [GW560459], which Kd is on record?
Its Kd is > 10 µM.

With `COc1ccc(Nc2nccc(N3CCC(NS(=O)(=O)c4ccc(NC(C)=O)cc4)C3)n2)cc1` (stereo not shown) [GSK1379729] as the compound, how does the Kd read?
Its Kd is > 10 µM.
